This note sets out measurements from PubChem BioAssay AID1671202 (University of Kansas High Throughput Screening Laboratory, 2021).

Values joined by “and” are separate entries in the source; they are usually repeats but may differ in a detail not shown here. Equal entries are not always repeated. Out of some 190,000 compounds screened, about 6,900 (3.6%) were called active. Rule as the data show it: active = inhibition above about 50%; inactive = the rest. What follows is part of a selection rich in actives, with near analogues and random picks from the rest. A structure can be active in one record and inactive in another.

For the experiment, the target named is Huntingtin (Homo sapiens) (UniProt P42858). The experiment in a line: mutant huntingtin-calmodulin interaction inhibitors – biochemical, AlphaScreen, primary screen (AID 1671202).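 Also: 0% = both proteins with DMSO and 100% = one protein alone.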 To be noted: AlphaScreen His-mHTT/GST-CaM binding, luminescence; at 15 µM, stronger effect = higher value.
Sequence of Huntingtin (Homo sapiens) (P42858 whole entry, looked up, stated change not applied): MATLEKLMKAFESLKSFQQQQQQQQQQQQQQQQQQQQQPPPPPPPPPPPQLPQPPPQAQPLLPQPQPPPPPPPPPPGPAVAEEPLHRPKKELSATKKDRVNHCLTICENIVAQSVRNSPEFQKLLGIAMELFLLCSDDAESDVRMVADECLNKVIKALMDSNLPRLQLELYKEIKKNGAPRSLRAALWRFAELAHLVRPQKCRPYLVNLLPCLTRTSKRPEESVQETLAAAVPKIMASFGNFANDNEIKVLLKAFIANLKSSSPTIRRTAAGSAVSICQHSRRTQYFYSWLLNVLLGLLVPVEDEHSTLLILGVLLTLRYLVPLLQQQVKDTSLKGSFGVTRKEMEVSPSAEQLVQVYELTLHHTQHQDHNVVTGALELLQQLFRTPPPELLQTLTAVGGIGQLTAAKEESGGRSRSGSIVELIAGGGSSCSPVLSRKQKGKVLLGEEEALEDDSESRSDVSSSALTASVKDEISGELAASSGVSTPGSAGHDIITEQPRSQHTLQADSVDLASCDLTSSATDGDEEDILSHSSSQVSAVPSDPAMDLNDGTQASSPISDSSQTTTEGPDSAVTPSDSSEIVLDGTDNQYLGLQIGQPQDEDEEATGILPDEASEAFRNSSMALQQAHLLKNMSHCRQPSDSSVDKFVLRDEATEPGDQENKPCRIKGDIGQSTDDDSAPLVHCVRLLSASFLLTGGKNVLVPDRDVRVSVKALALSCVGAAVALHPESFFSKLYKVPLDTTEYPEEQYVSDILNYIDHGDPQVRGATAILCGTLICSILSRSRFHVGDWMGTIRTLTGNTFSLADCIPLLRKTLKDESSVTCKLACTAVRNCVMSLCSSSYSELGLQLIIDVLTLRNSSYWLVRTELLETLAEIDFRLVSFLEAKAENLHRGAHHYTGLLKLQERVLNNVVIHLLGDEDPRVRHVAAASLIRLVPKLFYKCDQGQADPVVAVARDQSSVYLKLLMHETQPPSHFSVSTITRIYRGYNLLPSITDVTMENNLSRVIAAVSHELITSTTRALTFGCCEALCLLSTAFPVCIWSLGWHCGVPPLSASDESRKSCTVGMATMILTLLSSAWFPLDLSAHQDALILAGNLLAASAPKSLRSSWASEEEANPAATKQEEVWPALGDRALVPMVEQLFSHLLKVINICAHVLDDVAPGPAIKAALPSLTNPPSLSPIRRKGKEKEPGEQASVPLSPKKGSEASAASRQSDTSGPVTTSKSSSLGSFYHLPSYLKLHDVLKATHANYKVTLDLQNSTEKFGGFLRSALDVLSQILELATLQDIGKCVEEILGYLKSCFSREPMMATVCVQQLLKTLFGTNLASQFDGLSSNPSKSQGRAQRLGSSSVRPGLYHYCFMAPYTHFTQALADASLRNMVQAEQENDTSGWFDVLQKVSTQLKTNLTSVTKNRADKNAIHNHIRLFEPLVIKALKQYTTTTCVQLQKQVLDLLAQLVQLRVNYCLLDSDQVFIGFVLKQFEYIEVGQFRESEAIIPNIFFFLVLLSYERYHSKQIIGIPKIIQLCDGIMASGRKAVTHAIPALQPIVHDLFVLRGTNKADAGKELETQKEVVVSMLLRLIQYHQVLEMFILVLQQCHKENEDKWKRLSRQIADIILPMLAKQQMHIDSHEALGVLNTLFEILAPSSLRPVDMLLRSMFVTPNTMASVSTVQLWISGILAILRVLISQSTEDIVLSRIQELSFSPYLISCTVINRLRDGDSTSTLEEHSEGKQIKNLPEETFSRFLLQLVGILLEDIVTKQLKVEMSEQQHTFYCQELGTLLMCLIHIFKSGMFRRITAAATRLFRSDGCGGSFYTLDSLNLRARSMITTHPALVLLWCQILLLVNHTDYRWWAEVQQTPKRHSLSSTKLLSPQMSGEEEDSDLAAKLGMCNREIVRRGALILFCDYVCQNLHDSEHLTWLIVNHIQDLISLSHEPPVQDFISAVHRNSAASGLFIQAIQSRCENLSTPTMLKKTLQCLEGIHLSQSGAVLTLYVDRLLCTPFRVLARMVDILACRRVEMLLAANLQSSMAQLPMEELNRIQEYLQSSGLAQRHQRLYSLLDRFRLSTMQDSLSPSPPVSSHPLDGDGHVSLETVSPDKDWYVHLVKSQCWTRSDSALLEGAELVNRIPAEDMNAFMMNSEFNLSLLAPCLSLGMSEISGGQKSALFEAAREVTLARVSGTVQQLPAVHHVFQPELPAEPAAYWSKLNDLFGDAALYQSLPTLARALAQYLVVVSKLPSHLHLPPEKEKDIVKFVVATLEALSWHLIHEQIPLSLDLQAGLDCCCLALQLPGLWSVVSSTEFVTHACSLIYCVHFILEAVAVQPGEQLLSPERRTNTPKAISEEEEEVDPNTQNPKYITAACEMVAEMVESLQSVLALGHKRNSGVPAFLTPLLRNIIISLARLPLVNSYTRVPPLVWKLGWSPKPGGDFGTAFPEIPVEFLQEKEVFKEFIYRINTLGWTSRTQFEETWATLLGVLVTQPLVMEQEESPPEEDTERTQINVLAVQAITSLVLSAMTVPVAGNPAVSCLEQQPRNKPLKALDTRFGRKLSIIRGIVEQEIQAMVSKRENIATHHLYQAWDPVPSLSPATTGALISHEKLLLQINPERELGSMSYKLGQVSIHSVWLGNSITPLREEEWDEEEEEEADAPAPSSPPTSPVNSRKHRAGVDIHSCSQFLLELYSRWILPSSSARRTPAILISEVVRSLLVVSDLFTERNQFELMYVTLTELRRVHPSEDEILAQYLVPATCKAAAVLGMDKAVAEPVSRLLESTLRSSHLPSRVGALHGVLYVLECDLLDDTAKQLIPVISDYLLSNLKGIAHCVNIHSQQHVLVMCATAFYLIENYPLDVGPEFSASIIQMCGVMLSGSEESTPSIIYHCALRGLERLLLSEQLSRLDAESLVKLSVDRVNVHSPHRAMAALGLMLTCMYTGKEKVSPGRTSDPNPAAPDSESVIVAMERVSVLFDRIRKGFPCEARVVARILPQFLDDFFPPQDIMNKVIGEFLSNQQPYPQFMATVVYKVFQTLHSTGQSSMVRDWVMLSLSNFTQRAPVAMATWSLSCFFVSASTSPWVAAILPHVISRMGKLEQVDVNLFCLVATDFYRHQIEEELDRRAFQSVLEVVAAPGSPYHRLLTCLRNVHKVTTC
`COc1ccc(CNC(=O)C2CC(=O)N(c3ccc(OCc4ccc(F)cc4)cc3)C2)cc1` (stereo not given): the inhibition was -13.8% (inactive). As for `Clc1ccccc1CN1CCc2nc(Nc3ccc4c(c3)OCO4)ncc2C1`, the inhibition was 87.4% (active). For `O=C(CCCn1c2ccccc2c(=O)c2ccccc21)Nc1ccc(C(F)(F)F)cn1` the value was 23% (inactive).

As to `O=C(NCC(c1cccs1)N1CCOCC1)C(=O)Nc1ccon1` (stereo not given), the inhibition is -10.7% (inactive). For `O=C1NC2(CCN(C(=O)c3ccccc3)CC2)Nc2cc(Cl)ccc21` the value was -7.3% (inactive); for `Cc1ccccc1-n1c(=O)n(C2CC2)c(=O)c2c1ncn2Cc1c(F)cccc1F`, -4.6% (inactive); for `O=C(Nc1cccc(Cl)c1)Nc1c2c(nn1-c1ccccc1)CSC2`, 15.8% (inactive). As for `O=S1(=O)CC(N2CCC(Cc3ccccc3)CC2)CN1Cc1ccccc1` (stereo not given), the inhibition is 19.9% (inactive).

On to `N#C/C(=C\c1ccc(O)cc1)c1nc(-c2ccc(Cl)cc2)cs1`, for which the inhibition is 58.9% (active). The same measure for `O=C(NCCc1ccccn1)C1CCN(c2nccn3nc(-c4ccc(F)cc4)cc23)CC1`: 15% (inactive). For `CCn1nccc1C(=O)N1CC2CC(NC(=O)c3cccs3)C1C2` (stereo not given) the value was 1.26% (inactive); for `O=C(Nc1ccc(F)cc1)c1cc(S(=O)(=O)NCCc2ccc(Cl)cc2)ccc1F`, 61% (active). The same measure for `O=C(Nc1ccc([N+](=O)[O-])cc1)C12CC3CC(C1)CC(c1ccccc1)(C3)C2`: 14.9% (inactive); for `Cc1ccc(CNC(=O)CCC(=O)N2CCCn3nc(C)cc32)cc1`: 1.63% (inactive); for `Cc1ccc2[nH]cc(CCN3CC(C(=O)N4CCN(c5ccccc5)CC4)CC3=O)c2c1` (stereo not given): 45.4% (inactive).

`CCn1cc2c3c(cccc31)CN(C(=O)c1ccc(OC)cc1)CC2`: the inhibition is 44.1% (inactive). The same measure for `N#C/C(=C\c1cccn1-c1ccc([N+](=O)[O-])cc1)c1nn(CCO)c(N)c1C#N`: -2.4% (inactive) and 4% (inactive); for `O=C1C2C(C(=O)N1c1cc([N+](=O)[O-])ccc1Cl)C1C=CC2C12CC2` (stereo not given): 4% (inactive). For `NS(=O)(=O)c1ccc(NC(=O)CSc2nc3sc4c(c3c(=O)[nH]2)CCC4)cc1` the value was 5% (inactive); for `COc1cc(N2CN=c3s/c(=C\c4ccc([N+](=O)[O-])cc4)c(=O)n3C2)cc(OC)c1OC`, 49% (inactive). For `Cc1ccc(Nc2nc(-c3ccc(O)cc3O)cs2)nc1` the value was 100% (active); for `COc1ccc(C2CC(O)(C#Cc3ccccc3)C(C)C(c3ccc(OC)cc3)N2)cc1` (stereo not given), 100% (active).

For the compound `COCC(=O)N1CCCC(c2ccnc(-c3ccccc3)n2)C1` (stereo not given), the inhibition is -3.3% (inactive).

For `O=C(Cc1ccccc1)Nc1ccc(C(=O)Nc2ccc(Cl)cc2Cl)cc1`, the inhibition is -3.3% (inactive).

Turning to `COc1ccc(O)c(C(=O)CC(=O)c2cccc(F)c2)c1`, the inhibition was 58.1% (active). For `O=C(Nc1ccccc1)N1CCN(Cc2ccccc2)CC1` the value was -7.6% (inactive); for `Cc1ccc(-c2ccc(CN3C(C)C(=O)N(Cc4cn(CCC5OCCCO5)nn4)CCS3(=O)=O)cc2)cc1` (stereo not given), -4% (inactive); for `CC(=O)N1CCN(c2nc3c(s2)CC(C(=O)NCCCN2CCC(C)CC2)CC3)CC1` (stereo not given), 4.75% (inactive). The same measure for `COC(=O)Nc1nc(CC(=O)NCc2nc3ccccc3[nH]2)cs1`: -0.6% (inactive); for `CN(C)C(=O)c1cc2c(s1)CCC(C(=O)Nc1ccc(F)cc1F)C2` (stereo not given): 3.95% (inactive); for `COCCNC(=O)N1CCCC2(C1)Nc1ccccc1NC2=NCc1ccccc1` (stereo not given): 97.7% (active). The same measure for `COc1ccc(/C=C2\C(=O)Nc3ccc(F)cc32)cc1OC`: 40% (inactive); for `CCOc1ccc(-c2cc(C(=O)NCc3ccccn3)c3ccccc3n2)cc1`: -9.8% (inactive) and 70% (active); for `O=C(NCCn1ncccc1=O)c1cc(C2CC2)on1`: -8.3% (inactive). Take `O=C(Nc1ccc(Cl)c(C(=O)O)c1)c1ncn[nH]1`: the inhibition was 18.5% (inactive) and 57% (active).

`O=C(c1ccccn1)N1CCC2(C1)NCc1ccccc1NC2=NCc1ccccc1` (stereo not given): the inhibition was 12.6% (inactive).

As for `COc1ccc(-c2c(C)c3ccc(O)c(CN4CCCC4)c3oc2=O)cc1OC`, the inhibition is 2.3% (inactive). As for `c1ccc2c(c1)CC1(CCCCC1)N=C2N1CCOCC1`, the inhibition was -5.33% (inactive). With `N#Cc1c(N=Cc2ccc(Br)cc2)sc2c1CCC2`, the inhibition is 23% (inactive). The same measure for `O=C(NCCC1CCN(C(=O)c2ccc(F)cc2)CC1)c1ccc(F)cc1`: -1.87% (inactive); for `COc1cccc(CC(=O)N2CCCC2c2cc(C)on2)c1` (stereo not given): -5.74% (inactive); for `CC(C)Nc1nc(-c2ccccc2O)nc2ccccc12`: -13.2% (inactive). The same measure for `Cc1ccc(C)c(C2CC(c3ccccc3Cl)=NN2C(=O)CN2CCOCC2)c1` (stereo not given): 79.4% (active); for `CC1=C(C#N)c2nc(N)c(C#N)c(C)c2/C1=C/c1ccccc1[N+](=O)[O-]`: 16% (inactive); for `Cc1ccc2nc3sc(C(=O)N4CCN(C(=O)c5ccco5)CC4)cc3c(=O)n2c1`: 12.9% (inactive). The same measure for `COc1ccc(NC(=O)C2CC(=O)N(C)C(=Nc3ccc(C)c(C)c3)S2)cc1` (stereo not given): 22% (inactive); for `O=C1CCC[C@@H]2C[C@@]3(C[C@@H]4CCN1[C@H]24)Nc1ccccc1NC3=NCc1ccccc1`: 11.5% (inactive); for `CCOC(=O)N1CCC2(CC1)N=C(c1cc(Cl)ccc1O)CC(c1ccc(C)cc1)N2` (stereo not given): 6.77% (inactive). Consider `CC1CC(=O)N(c2ccc(NC3CCCC(C)C3C)c([N+](=O)[O-])c2)C1=O` (stereo not given), for which the inhibition is 51% (active). For `Cc1csc(-c2ccc(CNC(=O)c3ccnn3C)cc2)n1` the value was -3.6% (inactive); for `COc1ccc(CN2CCc3nc(Nc4ccccc4)ncc3C2)c(OC)c1OC`, 47.4% (inactive); for `CC1C(=O)N(c2ccccc2-c2ccccc2)CCN1C(=O)C1CCCC1` (stereo not given), 3.1% (inactive).

Take `O=C(CC1COc2ccccc2NC1=O)Nc1ccc(C(F)(F)F)cc1` (stereo not given): the inhibition is -6.9% (inactive). For `O=C(CN1C(=O)C(c2ccccc2)=NC12CCCCC2)Nc1ccc(Cl)cc1` the value was 50.9% (active); for `COc1ccc(CC(=O)Nc2nnc(C3CC(=O)N(c4ccc(Cl)cc4)C3)o2)cc1` (stereo not given), 22.1% (inactive). In the case of `c1ccc2[nH]c(-c3nc4ccccc4[nH]3)nc2c1`, the inhibition is 7.27% (inactive). For `CC(C)C[C@@H](CO)N1CCN(Cc2ccc(O)cc2)CCC1=O` the value was -0.4% (inactive); for `O=C(NC(Nc1cccc([N+](=O)[O-])c1)C(Cl)(Cl)Cl)c1ccc(Br)cc1` (stereo not given), 76% (active); for `CCOC(=O)C1CCc2sc(NC(=O)C3COCC(=O)N3Cc3ccccc3)nc21` (stereo not given), 64.1% (active). The same measure for `CC(C)(C)C(=O)NCCNc1ccc([N+](=O)[O-])cc1`: 2.2% (inactive); for `CCCNc1cc(N2CCC(CCC(=O)NCc3ccccn3)CC2)ncn1`: 1.6% (inactive). The same measure for `COc1ccc(N2CC(C(=O)Nc3ccc(C(C)C)cc3)CC2=O)cc1` (stereo not given): 0.1% (inactive); for `COc1ccc(OC)c(CN2CCc3nc(N4CCOCC4)ncc3C2)c1`: 13.8% (inactive); for `O=C(CSc1nc2[nH]ncc2c(=O)n1-c1ccccc1)NCc1cccc(Cl)c1`: 8% (inactive).

On to `O=S(=O)(c1cccnc1)N1CCN(c2ccc(-c3cccs3)nn2)CC1`, for which the inhibition is -2.7% (inactive). The same measure for `O=C(NCc1ccc(F)cc1)C1CCN(c2nccn3nc(-c4ccc(F)cc4)cc23)CC1`: 4.41% (inactive).

Turning to `CCn1c(=O)c2c(n3c(SCC(N)=O)nnc13)-c1ccccc1CC21CCCCC1`, the inhibition is 54% (active).

For `CCCCN1CC(C)(C)[C@H](CC(=O)Nc2ccc(Br)cc2)C1=O`, the inhibition was -13.5% (inactive). For `O=C(CCC(=O)N1CC2CCCN2c2ccccc21)NCCCN1CCCCC1` (stereo not given) the value was 7.41% (inactive). The same measure for `COc1ccc(CNc2ccc3c(c2)CCC3)cc1OC`: 62.8% (active); for `COc1cc(NC(=O)c2ccccc2OC)c(OC)cc1Cl`: 9% (inactive). For `CC(C)NC(=O)c1ccc(C(=O)NC(C)C)nc1` the value was 0.9% (inactive); for `COc1ccc(N2C(=O)C3CCCN3C2c2ccc(Cl)c(Cl)c2)cc1` (stereo not given), 68% (active).

As for `Cc1cccc(C(=O)N2CCCC(C(=O)NC3CCCC3)C2)c1` (stereo not given), the inhibition was 25.1% (inactive). The same measure for `COc1ccc(NC(=O)N2CCCC2c2nc(-c3ccccc3C)no2)cc1` (stereo not given): 7.96% (inactive). The same measure for `CCn1c(SCc2ccccc2F)nnc1-c1cccc([N+](=O)[O-])c1`: 13.8% (inactive); for `O=C1CC(c2cccs2)CC2=C1C(c1cccc(Cl)c1)Nc1ccccc1N2` (stereo not given): 26% (inactive); for `Cc1ccc(C2Oc3ccccc3C3CC(c4cccs4)=NN32)o1` (stereo not given): 63% (active). For the compound `CCN(CC)C(=O)C1CCN(c2nc3ccc(-c4ccc(OC)cc4)nc3s2)CC1`, the inhibition was 66.8% (active). For `CC(C)c1nc2c(NC(=O)C3CC3)cccn2n1` the value was -7.5% (inactive). The same measure for `COCC(C)(O)CNC(=O)C(=O)NCc1ccc(C)cc1` (stereo not given): -17.7% (inactive); for `COc1cccc(C(=O)N(CC#N)CC#N)c1`: 4.4% (inactive). For the compound `Cc1ccc(C(=O)Nc2ccc(-n3cnnn3)c(C)c2)cc1`, the inhibition is -6.6% (inactive).

With `CC(C)N1COc2ccc3c(=O)c(-c4ccccc4)coc3c2C1`, the inhibition was -2.5% (inactive). `COc1cccc(C=C2Oc3cc(OCC(=O)NN)ccc3C2=O)c1OC`: the inhibition was 4.1% (inactive). For `CC(=O)NCCc1csc(C2CCN(C(=O)C3(c4ccccc4)CC3)CC2)n1` the value was 0.81% (inactive).

Consider `COc1cccc(CNC(=O)CC2CCN(S(=O)(=O)c3ccc(Cl)s3)CC2)c1`, for which the inhibition was -9.77% (inactive). For `O=C(C1COc2ccccc2O1)N1CC(c2nc(-c3cccc(C(F)(F)F)c3)no2)C1` (stereo not given) the value was 88.9% (active); for `CC1(C)CC(=O)C(C(=N)CC2CC(=O)NC(=O)C2)=C(O)C1`, 3% (inactive).

For `COc1ccc(C2CC(=O)Oc3ccc(C(C)(C)C)cc32)cc1` (stereo not given), the inhibition was -22.8% (inactive). The same measure for `CCC(C)NC(=O)c1ccc2c(c1)nc1n2CCCC1` (stereo not given): -4.18% (inactive). Take `O=C(COc1ccccc1)Nc1nc2ccccc2s1`: the inhibition was -8.3% (inactive). On to `O=C(c1cn2cc(-c3ccc(F)c(Cl)c3)ccc2n1)N1CCOCC1`, for which the inhibition is 16.9% (inactive). The same measure for `CCCNC(=O)Cc1cn(C)c2ncccc12`: -16.2% (inactive); for `O=S(=O)(Nc1ccc(F)cc1)c1cccnc1Nc1ccc(Cl)cc1`: -23.3% (inactive).

A word on the inhibition: it is the relative decrease from the control value, in per cent.
